Screening data from PubChem BioAssay.
Only some compounds are listed: those with a hit (about 11% of all), similar ones and a draw of the others.
PI5P4K alpha inh = qHTS for Inhibitors of phosphatidylinositol 5-phosphate 4-kinase (PI5P4K); PI5P4Kalpha enzyme, ADP-Glo luminescence, 60 min; stronger effect = lower value; 330,000 tested, 1.2% active; max response, %; Phosphatidylinositol 5-phosphate 4-kinase type-2 alpha (Homo sapiens), P48426; AID 652105, 2013; active = max response of -50% or lower; inconclusive = between -30% and -50%; inactive = -30% or higher; also: value at the top dose of about 77 µM; % is scaled to controls: 0 for no effect and ±100 for the full control effect
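PI5P4Kalpha ADP-Glo assay; 5 microM ATP final; 60 min RT reaction; HEPES pH 7.4/EGTA/CHAPS, 5% DMSO; controls lacking substrate or enzyme; luminescent end-point.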
G9a block = qHTS Assay for Inhibitors of Histone Lysine Methyltransferase G9a; G9a H3K9 monomethylation, AlphaScreen, 2 h; Potency, µM (series often up to 102 µM), without a hit: top-dose activity, negative = inhibition, hits mostly inhibitors; AID 504332, 2011; Histone-lysine N-methyltransferase EHMT2 (Homo sapiens), Q96KQ7; 350,000 tested, 8.8% active; also: potency is read from the fitted curve at half-maximal effect; % is scaled to controls: 0 for no effect and ±100 for the full control effect; nearly all actives have a fitted effect of over 75% in size
Target sequence (Q96KQ7 913-1193 limits assumed): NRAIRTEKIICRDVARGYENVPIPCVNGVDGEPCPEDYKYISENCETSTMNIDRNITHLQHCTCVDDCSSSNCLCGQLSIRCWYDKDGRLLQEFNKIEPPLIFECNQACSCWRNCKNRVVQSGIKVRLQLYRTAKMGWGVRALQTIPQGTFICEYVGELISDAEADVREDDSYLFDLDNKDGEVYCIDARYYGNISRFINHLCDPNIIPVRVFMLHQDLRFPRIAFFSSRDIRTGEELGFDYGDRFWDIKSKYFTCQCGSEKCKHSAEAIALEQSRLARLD
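Using a bead-based AlphaScreen, monomethylated H3K9 product from 2 h room-temperature reactions (G9a 20 nM, peptide 500 nM, SAM 20 uM) was detected with 0.5 ug/mL rabbit anti-H3K9me1 antibody.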
L3MBTL1 block = qHTS Assay for the Inhibitors of L3MBTL1; AlphaScreen L3MBTL1–H3K9me1 peptide binding; Potency, µM (top dose mostly 57.1 µM), without a hit: top-dose activity, negative = inhibition, usual class: inhibitors; 230,000 tested, 0.66% active; also: potency is read from the fitted curve at half-maximal effect; % is scaled to controls: 0 for no effect and ±100 for the full control effect; nearly all actives have a fitted effect of over 60% in size
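AlphaScreen assay: L3MBTL1 (50 nM final) was preincubated 30 min at room temperature with biotinylated H3(1-15)K9me1 peptide (75 nM final), then 30 min with library compounds; streptavidin donor and nickel chelate acceptor beads (10 ug/mL final) added, 30 min dark.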
HP1b binding inh = HTS for Inhibitors of HP1-beta Chromodomain Interactions with Methylated Histone Tails; Chromobox protein homolog 1 (Homo sapiens), P83916; AlphaScreen HP1-beta / biotin-H3K9me3 peptide binding; Potency, µM (titrated, usually from 114 µM), without a hit: at the highest dose activity change, negative = inhibition, actives largely listed as inhibitors; 390,000 tested, 0.56% active; also: potency is read from the fitted curve at half-maximal effect; nearly all actives have a fitted effect of over 70% in size
Target sequence (P83916 whole entry, looked up): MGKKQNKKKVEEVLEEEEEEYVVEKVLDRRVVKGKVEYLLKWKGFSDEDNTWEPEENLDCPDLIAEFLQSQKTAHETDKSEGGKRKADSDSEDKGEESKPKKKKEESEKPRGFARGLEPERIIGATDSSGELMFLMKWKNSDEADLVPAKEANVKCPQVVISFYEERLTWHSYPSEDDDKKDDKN
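Compound inhibition of the preformed complex between 50 nM HP1-beta and 50 nM biotinylated H3K9me3 peptide was read by AlphaScreen. Buffer was PBS pH 7.4 with 0.01% Tween-20. Incubations ran 30 min at room temperature, with 10 ug/mL donor/acceptor beads.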
BAZ2B block = qHTS Assay for Inhibitors of BAZ2B; Bromodomain adjacent to zinc finger domain protein 2B (Homo sapiens), Q9UIF8; AlphaScreen BAZ2B-H3K14Ac peptide displacement; Potency, µM (highest dose often 114 µM), inactives show at the highest dose activity change, negative = inhibition, actives largely listed as inhibitors; 360,000 tested, 4.4% active; AID 504333, 2011; also: potency is read from the fitted curve at half-maximal effect; % is scaled to controls: 0 for no effect and ±100 for the full control effect; nearly all actives have a fitted effect of over 60% in size
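AlphaScreen luminescence quantifies BAZ2B engagement of H3K14Ac peptide; the protein and biotinylated peptide are both at 50 nM final, buffer PBS pH 7.4 with 0.01% Tween-20, all steps at room temperature.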
JMJD2A Tudor = qHTS Assay for Inhibitors of JMJD2A-Tudor Domain; Lysine-specific demethylase 4A (Homo sapiens), O75164; AlphaScreen JMJD2A-Tudor / H3K4me3 peptide binding; Potency, µM (series often up to 114 µM), without a hit: top-dose activity change, negative = inhibition, usual class: inhibitors; 390,000 tested, 4.4% active; also: potency is read from the fitted curve at half-maximal effect; % is scaled to controls: 0 for no effect and ±100 for the full control effect; nearly all actives have a fitted effect of over 50% in size
An asterisk follows results filed as active; ? = inconclusive; / = not tested or not shown; [ ] = remark or other dose. Unless noted, calls follow the shape of the dose curve; as a rule, active = well fitted inhibition curve with a large enough effect; inconclusive = small, poorly fitted or top-dose-only effect; inactive = no such curve, though single readings can be large or run the other way.

SMILES | PI5P4K alpha inh | G9a block | L3MBTL1 block | HP1b binding inh | BAZ2B block | JMJD2A Tudor
C=C(C)C1CC=C(CN2CC(C)OC(C)C2)CC1 (stereo not given) | -5 | 7.9µM* | / | ? | ? | 4µM*
Cc1[nH]c2ccccc2c1C1=NNC(=Nc2ccc(F)cc2)SC1 | -26 | ? | -11% | ? | ? | 56µM*
Cc1ccc(OCC(=O)NCc2cccnc2)cc1 | 9 | -30% | 2% | 9% | 4% | -3%
Cc1ccc(NC(=O)c2sc3nc(N4CCOCC4)c4c(c3c2N)CC(C)(C)OC4)cc1 | -1 | 0%[59 µM] | / | 33% | 31% | -11%
CCc1nnc(N/N=C/c2c(C)[nH]c3ccccc23)n1N | 8 | 18µM* | -19% | 24% | 45µM* | -31%
CCNc1ccc(Br)cc(C(=O)/C=C/c2ccc(Cl)cc2Cl)c1=O | ? | 8.9µM* | 18µM* | ? | 45µM* | 45µM*
CN(CC(=O)Nc1cccc(Cl)c1)S(=O)(=O)c1ccc2c(c1)n(C)c(=O)c(=O)n2C | 1 | / | / | -11% | -5% | ?
CCCCn1c(CCC(=O)O)ccc1-c1cccs1 | -9 | ? | -10% | -5% | ? | ?
O=[N+]([O-])c1cc(/C=N/Nc2nc3ccccc3[nH]2)c(O)cc1O | -73* | 50µM* | ? | ? | 20µM* | 28µM*
O=S(=O)(NC(=S)NC1CCCCC1)c1ccccc1 | -8 | 25µM* | 0% | 19% | -36% | -18%
CN1CCN(C(=S)NC(=O)/C=C/c2cccc3ccccc23)CC1 | / | -4% | -2% | 2% | -1% | ?
COc1cc2c(cc1OC)n(Cc1ccc([N+](=O)[O-])cc1)c(=O)n1nc(-c3ccccc3)nc21 | / | 16%[59 µM] | / | 6% | -3% | -11%
COc1ccc(CCNC(=O)CCCC(=O)n2nc(C)c3ccccc32)cc1OC | -3 | 79µM* | / | 30% | -10%[57.1 µM] | -17%
COC(=O)c1ccc(C2C(C#N)=C(C)NC3=C2C(=O)CC(C)(C)C3)cc1 (stereo not given) | 5 | 10% | 4% | 4% | 10% | -3%[57.1 µM]
Cc1nc(NCc2ccco2)c2c(C)c(C)sc2n1 | / | 8.9µM* | / | ? | 28µM* | 3.2µM*
c1ccc2nc(N3CCCC3)c(N3CCCC3)nc2c1 | 0 | 17%[12.7 µM] | / | 380% | 259% | 236%
CCCOc1ccc(CC(=O)NNC(=S)Nc2ccccc2)cc1Br | -9 | ? | 36% | -10% | 6% | -25%
COc1ccc(CNC(=O)c2cc3c(=O)n(C)c4ccccc4c3n2C)c(OC)c1 | / | -27%[59 µM] | / | 34% | -14% | -2%
C=CCN(CC=C)S(=O)(=O)c1ncn[nH]1 | 0 | ? | -5% | 15% | 79µM* | -34%
Cc1cc(C)cc(NC(=O)Cc2csc(COc3cccc(C)c3)n2)c1 | / | -1%[59 µM] | / | 44% | ? | 4%
C/C(=N/NS(=O)(=O)c1ccc(C)c(C)c1)c1ccncc1 | 0 | -11%[0.501 µM] | / | 56% | -8% | -11%
COc1ccc(Nc2nc(NCc3ccco3)nc(N/N=C/c3ccc(O)cc3)n2)cc1 | -26 | ? | ? | -15% | 22µM* | ?
COc1ccc(/C=N/NC(=O)c2ccccc2F)cc1CN1CCN(c2ccc(F)cc2)CC1 | 1 | -51%[59 µM] | -15% | -18% | 50µM* | -25%
